The source of these data is PubChem BioAssay (Tox21).

Molecules are shown by their SMILES. Records with an inconclusive call do not appear. Activity calls are given as the source filed them. The call rests on the fitted dose curve.

Assay [1] concerns the target Acetylcholinesterase (Homo sapiens) (UniProt P22303). Put plainly: Acetylcholinesterase (AChE) small molecule antagonists: colormetric cell-based qHTS assay (AID 1347395). Further: nearly all actives have a fitted effect of over 30% in size. Further: potency means the concentration at half of the fitted maximal effect. Summed up: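 Homogeneous whole-cell format. SH-SY5Y cells seeded overnight, dosed with compound (30 min, 37 C, 5% CO2), then given DTNB/acetylthiocholine cocktail for 90 min at 37 C; colorimetric signal.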

Assay [2] shares this target. Put plainly: Acetylcholinesterase (AChE) small molecule antagonists: enzyme-based qHTS assay (AID 1347397). Further: nearly all actives have a fitted effect of over 55% in size. Further: potency means the concentration at half of the fitted maximal effect. The settings on record: Potency: AChE enzyme activity inhibition; outcome: AChE enzyme activity inhibition. Summed up:
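Colorimetric DTNB readout of acetylthiocholine hydrolysis, 10 min at room temperature, after 30 min room-temperature exposure of 50 mU/mL recombinant human enzyme to compound; DMSO vehicle control.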

The target is the same in assay [3]. Put plainly: Acetylcholinesterase (AChE) small molecule antagonists: enzyme-based qHTS assay with human liver microsomes (AID 1347399). Further: nearly all actives have a fitted effect of over 60% in size. The settings on record: Potency: qHTS inhibition; outcome: qHTS inhibition. Summed up:
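Recombinant human AChE (50 mU/mL in the enzyme mix) and human liver microsomes (0.25 mg/mL final) were preincubated with compound and NADPH (0.25 mg/mL final) for 30 min at 37 C. Acetylthiocholine/DTNB was then added; thiocholine was read colorimetrically after 10 min at room temperature.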

Sequence of Acetylcholinesterase (Homo sapiens) (P22303 whole entry, looked up): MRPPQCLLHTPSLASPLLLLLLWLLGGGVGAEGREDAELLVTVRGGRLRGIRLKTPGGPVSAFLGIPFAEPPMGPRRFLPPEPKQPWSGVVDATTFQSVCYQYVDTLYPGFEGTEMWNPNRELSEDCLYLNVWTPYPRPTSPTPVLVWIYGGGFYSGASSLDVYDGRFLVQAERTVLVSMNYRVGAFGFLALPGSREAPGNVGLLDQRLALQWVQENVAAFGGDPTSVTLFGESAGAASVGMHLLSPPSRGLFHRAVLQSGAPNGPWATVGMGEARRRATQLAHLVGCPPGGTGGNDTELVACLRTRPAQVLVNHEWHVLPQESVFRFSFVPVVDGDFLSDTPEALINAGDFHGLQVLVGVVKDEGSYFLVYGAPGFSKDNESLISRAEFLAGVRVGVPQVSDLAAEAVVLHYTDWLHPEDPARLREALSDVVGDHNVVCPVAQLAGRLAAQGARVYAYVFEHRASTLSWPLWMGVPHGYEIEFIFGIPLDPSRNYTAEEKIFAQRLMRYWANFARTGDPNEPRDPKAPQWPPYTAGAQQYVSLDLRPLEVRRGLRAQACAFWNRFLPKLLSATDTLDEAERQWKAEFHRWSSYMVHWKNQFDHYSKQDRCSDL

Consider `CCC1CCCCC1`, for which the Potency result in assay [1], in assay [2] and in assay [3] was “inactive” each time.

`c1ccc(C(O[C@H]2CCCN(CCc3ccc4c(c3)OCO4)C2)c2ccccc2)cc1`: the Potency result in assay [1], in assay [2] and in assay [3] was “inactive” each time.

In the case of `COC(=O)c1ccccc1C(=O)c1ccc(OCCN2CCCCC2)cc1`, the Potency entry in assay [1], in assay [2] and in assay [3] was “inactive” throughout.

Turning to `COCC(=O)O[C@]1(CCN(C)CCCc2nc3ccccc3[nH]2)CCc2cc(F)ccc2[C@@H]1C(C)C`, the Potency result in assay [1], in assay [2] and in assay [3] was “inactive” in each case.

Regarding `C[C@@H](O)[C@H]1C(=O)N2C(C(=O)O)=C(S[C@@H]3CN[C@H](CNS(N)(=O)=O)C3)[C@H](C)[C@H]12`, the Potency entry in assay [1], in assay [2] and in assay [3] was “inactive” each time.

As for `CNCc1ccc(NC(=O)c2c[nH]c3c2C(=O)CCC3)cc1`, the Potency in assay [1] is 35.6 µM (active). Moreover, the Potency result in assay [2] and in assay [3] was “inactive” each time.

For the compound `Cc1c(C)c2c(c(C)c1OC(=O)CCC(=O)OCCO)CC[C@@](C)(CCC[C@H](C)CCC[C@H](C)CCCC(C)C)O2`, the Potency result in assay [1], in assay [2] and in assay [3] was “inactive” each time.

In the case of `CN(C)CCN1C(=O)c2ccccc2N(C)c2ccccc21`, the Potency entry in assay [1], in assay [2] and in assay [3] was “inactive” in each case.

`CN(Cc1cc(Br)cc(Br)c1N)C1CCCCC1`: the Potency result in assay [1], in assay [2] and in assay [3] was “inactive” in each case.

In the case of `COc1cc(NC(C)CCCN)c2ncccc2c1` (centres undefined), the Potency result in assay [1], in assay [2] and in assay [3] was “inactive” in each case.

`O=C1Cc2cc(CCN3CCN(c4nsc5ccccc45)CC3)c(Cl)cc2N1`: the Potency entry in assay [1], in assay [2] and in assay [3] was “inactive” in each case.

`CCCOc1sc(C(=O)N2CCC(c3cc(CN)ccc3F)CC2)c(C)c1Br`: the Potency result in assay [1] and in assay [3] was “inactive” throughout. Also, the Potency in assay [2] is 73 µM (active).

As for `C=CC(C)(CCC=C(C)C)OC(=O)CC(C)C` (centres undefined), the Potency entry in assay [1], in assay [2] and in assay [3] was “inactive” in each case.

Take `CN(C)CCOC(c1ccc(Cl)cc1)c1ccccn1` (centres undefined): the Potency result in assay [1], in assay [2] and in assay [3] was “inactive” in each case.

Consider `CN(C)[C@@H](CCOc1cccc2ccccc12)c1ccccc1`, for which the Potency result in assay [1], in assay [2] and in assay [3] was “inactive” in each case.

For `Oc1cccc(O)c1O`, the Potency entry in assay [1], in assay [2] and in assay [3] was “inactive” in each case.

With `CCN(C(=O)N(CC)c1ccccc1)c1ccccc1`, the Potency result in assay [1], in assay [2] and in assay [3] was “inactive” each time.

On to `CC[C@H](C)[C@H](N)C(=O)O`, for which the Potency result in assay [1], in assay [2] and in assay [3] was “inactive” each time.

Take `C=C(C)[C@@H]1CCC2=CCC[C@@H](C)[C@]2(C)C1`: the Potency entry in assay [1], in assay [2] and in assay [3] was “inactive” each time.

As for `C#C[C@]1(O)CC[C@H]2[C@@H]3CCc4cc(OC5CCCC5)ccc4[C@H]3CC[C@@]21C`, the Potency result in assay [1], in assay [2] and in assay [3] was “inactive” throughout.

As for `CCN(CC)CCOC(=O)C(Cc1cccc2ccccc12)CC1CCCO1` (centres undefined), the Potency entry in assay [1], in assay [2] and in assay [3] was “inactive” in each case.

Consider `CC(C)(C)c1cc(CCC(=O)OCCSCCOC(=O)CCc2cc(C(C)(C)C)c(O)c(C(C)(C)C)c2)cc(C(C)(C)C)c1O`, for which the Potency result in assay [1], in assay [2] and in assay [3] was “inactive” in each case.

Turning to `Cc1c(N)cccc1Cl`, the Potency entry in assay [1], in assay [2] and in assay [3] was “inactive” each time.

Consider `CC[N+](C)(CC)CCOC(=O)C1c2ccccc2Oc2ccccc21`, for which the Potency result in assay [1], in assay [2] and in assay [3] was “inactive” throughout.

Regarding `CCN1CCN(C(=O)N[C@@H](C(=O)N[C@@H]2C(=O)N3C(C(=O)O)=C(CSc4nnnn4C)CS[C@H]23)c2ccc(O)cc2)C(=O)C1=O`, the Potency result in assay [1], in assay [2] and in assay [3] was “inactive” throughout.

Turning to `CCC(O)CO` (centres undefined), the Potency entry in assay [1], in assay [2] and in assay [3] was “inactive” in each case.

For the compound `Oc1cc2ccccc2c2ccccc12`, the Potency entry in assay [1], in assay [2] and in assay [3] was “inactive” in each case.

As to `Cc1ccc(C(=O)C(=O)O)cc1C`, the Potency entry in assay [1], in assay [2] and in assay [3] was “inactive” each time.

For the compound `CCCCOc1cc(C(=O)OCCN(CC)CC)ccc1N`, the Potency result in assay [1], in assay [2] and in assay [3] was “inactive” throughout.

`C=CCN1C[C@H](C(=O)N(CCCN(C)C)C(=O)NCC)C[C@@H]2c3cccc4[nH]cc(c34)C[C@H]21`: the Potency in assay [1] is 34.7 µM (active). The Potency result in assay [2] and in assay [3] was “inactive” throughout.

For the compound `NC(=O)Nc1ccccc1`, the Potency entry in assay [1], in assay [2] and in assay [3] was “inactive” throughout.

Turning to `CCc1nn(CCCN2CCN(c3cccc(Cl)c3)CC2)c(=O)n1CCOc1ccccc1`, the Potency entry in assay [1], in assay [2] and in assay [3] was “inactive” in each case.

With `O=C(Nc1cccc2c(=O)cc(-c3nn[nH]n3)oc12)c1ccc(OCCCCc2ccccc2)cc1`, the Potency result in assay [1] and in assay [3] was “inactive” in each case. Further, the Potency in assay [2] was 27.5 µM (active).

For `CC1(C)S[C@@H]2[C@H](N=CN3CCCCCC3)C(=O)N2[C@H]1C(=O)O`, the Potency entry in assay [1], in assay [2] and in assay [3] was “inactive” each time.

`CC(C)(C)NSc1nc2ccccc2s1`: the Potency result in assay [1], in assay [2] and in assay [3] was “inactive” each time.

For `O=C1C=CCCC1`, the Potency result in assay [1], in assay [2] and in assay [3] was “inactive” in each case.

Regarding `CCCCCCCCCCCCCCCCCC[N+](C)(C)C`, the Potency entry in assay [1] and in assay [3] was “inactive” in each case. Besides, in assay [2], the Potency is 63.5 µM (active).

For `CC(=O)Nc1cc(S(=O)(=O)O)cc2cc(S(=O)(=O)O)c(N=Nc3ccccc3)c(O)c12`, the Potency entry in assay [1], in assay [2] and in assay [3] was “inactive” each time.
